# Laboratory results from PubChem BioAssay AID1671202 (University of Kansas High Throughput Screening Laboratory, 2021).
# “And” between values parts separate entries of the source, which are not always exact repeats. Equal entries are not always repeated. Among all 190,000 compounds or so, about 6,900 (3.6%) were called active. Rule as the data show it: active = inhibition above about 50%; inactive = the rest. Only a selection was taken, and actives are over-represented in it overall. Where a structure was tested more than once in an assay, its records may differ in their call.
# Target: Huntingtin (Homo sapiens) (UniProt P42858)
# Sequence (P42858 whole entry, looked up, stated change not applied): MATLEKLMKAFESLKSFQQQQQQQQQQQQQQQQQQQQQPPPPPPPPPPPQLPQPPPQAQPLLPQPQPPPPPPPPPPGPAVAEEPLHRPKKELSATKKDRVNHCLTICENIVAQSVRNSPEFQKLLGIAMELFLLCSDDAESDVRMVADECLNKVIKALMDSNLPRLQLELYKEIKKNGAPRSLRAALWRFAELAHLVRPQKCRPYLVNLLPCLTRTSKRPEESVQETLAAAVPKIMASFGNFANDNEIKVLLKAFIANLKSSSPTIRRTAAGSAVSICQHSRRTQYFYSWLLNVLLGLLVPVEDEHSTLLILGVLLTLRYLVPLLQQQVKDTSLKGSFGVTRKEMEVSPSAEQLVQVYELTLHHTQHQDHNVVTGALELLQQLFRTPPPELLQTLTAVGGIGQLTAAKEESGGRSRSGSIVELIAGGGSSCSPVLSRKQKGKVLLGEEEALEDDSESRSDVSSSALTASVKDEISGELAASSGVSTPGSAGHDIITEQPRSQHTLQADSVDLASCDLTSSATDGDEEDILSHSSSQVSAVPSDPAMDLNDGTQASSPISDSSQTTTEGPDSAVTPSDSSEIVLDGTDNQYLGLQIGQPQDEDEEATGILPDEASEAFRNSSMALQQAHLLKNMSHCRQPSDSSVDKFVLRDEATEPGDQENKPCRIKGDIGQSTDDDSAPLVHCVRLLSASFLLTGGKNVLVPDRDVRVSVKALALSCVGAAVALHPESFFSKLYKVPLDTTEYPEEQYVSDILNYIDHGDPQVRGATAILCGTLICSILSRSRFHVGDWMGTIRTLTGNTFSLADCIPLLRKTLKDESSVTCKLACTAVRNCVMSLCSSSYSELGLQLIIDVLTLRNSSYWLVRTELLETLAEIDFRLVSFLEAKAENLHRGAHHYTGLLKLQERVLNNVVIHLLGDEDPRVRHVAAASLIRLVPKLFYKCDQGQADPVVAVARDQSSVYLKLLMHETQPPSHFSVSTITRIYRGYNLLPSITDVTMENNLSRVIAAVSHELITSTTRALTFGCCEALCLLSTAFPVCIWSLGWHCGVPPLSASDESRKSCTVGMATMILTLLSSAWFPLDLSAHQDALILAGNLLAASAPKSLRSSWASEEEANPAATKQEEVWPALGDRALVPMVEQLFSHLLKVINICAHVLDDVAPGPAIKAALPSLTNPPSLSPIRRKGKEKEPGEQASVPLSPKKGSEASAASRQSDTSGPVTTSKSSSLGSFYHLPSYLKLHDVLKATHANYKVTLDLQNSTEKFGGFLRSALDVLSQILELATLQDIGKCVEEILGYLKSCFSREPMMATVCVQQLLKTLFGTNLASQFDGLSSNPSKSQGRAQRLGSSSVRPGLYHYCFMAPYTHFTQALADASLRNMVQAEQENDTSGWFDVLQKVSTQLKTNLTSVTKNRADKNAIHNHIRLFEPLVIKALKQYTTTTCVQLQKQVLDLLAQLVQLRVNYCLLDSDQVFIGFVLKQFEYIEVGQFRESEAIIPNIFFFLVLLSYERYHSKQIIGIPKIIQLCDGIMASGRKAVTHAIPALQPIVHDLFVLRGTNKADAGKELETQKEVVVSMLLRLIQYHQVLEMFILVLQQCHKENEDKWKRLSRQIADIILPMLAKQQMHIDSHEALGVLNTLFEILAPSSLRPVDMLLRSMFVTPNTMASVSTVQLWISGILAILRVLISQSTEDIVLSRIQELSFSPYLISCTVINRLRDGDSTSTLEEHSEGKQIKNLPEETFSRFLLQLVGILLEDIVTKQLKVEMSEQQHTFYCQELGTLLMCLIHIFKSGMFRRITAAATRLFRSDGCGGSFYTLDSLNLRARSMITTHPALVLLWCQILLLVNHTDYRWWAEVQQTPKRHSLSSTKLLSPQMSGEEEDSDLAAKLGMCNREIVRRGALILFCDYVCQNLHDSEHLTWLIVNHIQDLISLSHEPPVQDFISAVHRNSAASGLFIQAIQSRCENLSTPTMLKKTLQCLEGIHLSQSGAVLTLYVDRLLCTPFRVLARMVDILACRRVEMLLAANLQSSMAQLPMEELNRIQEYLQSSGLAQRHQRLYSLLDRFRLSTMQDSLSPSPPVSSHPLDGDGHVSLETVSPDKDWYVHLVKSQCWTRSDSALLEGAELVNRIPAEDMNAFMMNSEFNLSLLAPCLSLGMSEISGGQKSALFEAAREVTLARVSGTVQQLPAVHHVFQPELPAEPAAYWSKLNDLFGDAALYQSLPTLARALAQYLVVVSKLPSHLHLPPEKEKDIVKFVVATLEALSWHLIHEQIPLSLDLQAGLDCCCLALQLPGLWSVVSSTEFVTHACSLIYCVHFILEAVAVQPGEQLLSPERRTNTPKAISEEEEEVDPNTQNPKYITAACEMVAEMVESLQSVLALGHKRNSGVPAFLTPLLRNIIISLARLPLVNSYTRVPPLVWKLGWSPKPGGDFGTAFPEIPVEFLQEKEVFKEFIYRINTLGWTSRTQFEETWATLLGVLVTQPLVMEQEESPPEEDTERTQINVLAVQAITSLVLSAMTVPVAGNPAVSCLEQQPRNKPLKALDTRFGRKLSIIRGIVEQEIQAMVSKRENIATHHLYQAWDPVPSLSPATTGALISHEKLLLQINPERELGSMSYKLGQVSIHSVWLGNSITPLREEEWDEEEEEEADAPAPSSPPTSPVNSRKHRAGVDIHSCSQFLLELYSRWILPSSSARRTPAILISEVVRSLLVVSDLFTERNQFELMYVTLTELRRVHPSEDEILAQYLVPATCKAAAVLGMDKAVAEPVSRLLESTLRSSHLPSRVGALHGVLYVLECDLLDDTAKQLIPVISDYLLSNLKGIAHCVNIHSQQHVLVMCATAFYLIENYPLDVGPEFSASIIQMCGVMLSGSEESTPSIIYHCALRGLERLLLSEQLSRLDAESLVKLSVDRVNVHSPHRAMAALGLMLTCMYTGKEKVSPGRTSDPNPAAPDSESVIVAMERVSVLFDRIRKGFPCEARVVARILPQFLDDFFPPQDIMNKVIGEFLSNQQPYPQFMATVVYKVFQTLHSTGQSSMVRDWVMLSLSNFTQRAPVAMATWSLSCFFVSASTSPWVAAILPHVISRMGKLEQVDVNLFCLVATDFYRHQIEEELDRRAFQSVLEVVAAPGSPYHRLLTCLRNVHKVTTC
# Assay: mutant huntingtin-calmodulin interaction inhibitors – biochemical, AlphaScreen, primary screen (AID 1671202);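 also: 0% = both proteins with DMSO and 100% = one protein alone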
# Conditions: AlphaScreen His-mHTT/GST-CaM binding, luminescence; at 15 µM, stronger effect = higher value
row,SMILES,inhibition
1,O=C(Nc1ccccc1F)C1CC(=O)N(CCc2c[nH]c3ccc(F)cc23)C1 (centres undefined),9.18% (inactive)
2,N#Cc1nc(-c2ccco2)oc1N1CCN(C(=O)c2ccccc2F)CC1,-5.8% (inactive)
3,COc1ccc(-c2nnc(N3CCC(C(=O)NC4CCCCC4)CC3)o2)cc1,7.1% (inactive)
4,O=C(c1ccco1)N1CCN(C(=O)C2CC(c3ccc(F)cc3)=NO2)CC1 (centres undefined),-6.79% (inactive)
5,COc1ccc(C(=O)Nc2nc3ccccc3s2)cc1Br,-8% (inactive)
6,COc1ccc(N=Cc2cc(Cl)cc(Cl)c2O)cc1OC,4% (inactive)
7,Cc1nn(C)c(C)c1Nc1ccc(N2C(=O)CCCC2=O)cc1[N+](=O)[O-],1% (inactive)
8,CC(=O)Nc1ccc(N/C=C(\C#N)c2nc(-c3ccccc3)cs2)cc1,4% (inactive)
9,Cc1nnc2ccc(S(=O)(=O)N(Cc3ccc(F)cc3)c3ccccc3)cn12,54.8% (active)
10,CC(C)CC1C(=O)N(Cc2cn(Cc3ccco3)nn2)CCS(=O)(=O)N1Cc1ccc(-c2ccc(Cl)c(Cl)c2)cc1 (centres undefined),97.6% (active)
11,CC1(C)CC(=O)C2=C(C1)Nc1ccc3ncccc3c1C2c1ccccc1C(F)(F)F (centres undefined),4% (inactive)
12,O=C(CN1N=C(c2ccccc2)CCC1=O)NCCc1ccc(Cl)cc1,29% (inactive)
13,O=C(NCCc1ccccn1)C1CCN(c2nccn3nc(-c4ccc(F)cc4)cc23)CC1,15% (inactive)
14,COc1cc(CN2CCN(C/C=C/c3ccccc3)CC2)cc(Br)c1O,55.5% (active)
15,CCCNc1cc(N2CCCC(CCC(=O)Nc3cccc(C)c3C)C2)ncn1 (centres undefined),-0.7% (inactive)
16,CN1CCc2c(n(-c3ccccc3)c3ccccc23)C1=O,56.8% (active)
17,COc1ccc(CN2CCc3nc(Nc4ccccc4)ncc3C2)c(OC)c1OC,47.4% (inactive)
18,CN1CCCN(C(=O)C2COC3(CCCCC3)N2C(=O)c2ccccc2)CC1 (centres undefined),1.3% (inactive)
19,O=C(c1ccc(C(F)(F)F)s1)N1CCc2c(nc3cc(-c4ccccc4)[nH]n3c2=O)C1,42.1% (inactive)
20,CCn1c(SCc2ccccc2F)nnc1-c1cccc([N+](=O)[O-])c1,13.8% (inactive)
21,Cc1noc(-c2nn(C)c3c2CN(C(=O)Nc2cccc(C(F)(F)F)c2)CC3)n1,28.3% (inactive)
22,COc1ccc(C2=N/C(=C\c3cccc([N+](=O)[O-])c3)C(=O)O2)c(Br)c1,3% (inactive)
23,Cc1ccc2c(c1)-c1c(ssc1=Nc1ccc(Cl)cc1Cl)C(C)(C)N2,73.7% (active)
24,CC(=O)c1ccc(OCC(O)CNC2CCCC2)cc1 (centres undefined),-0.4% (inactive)

row,SMILES,inhibition
1,Cc1ccc(CNC(=O)CCC(=O)N2CCCn3nc(C)cc32)cc1,1.63% (inactive)
2,O=C1CC[C@@]23CCCN2C(=O)CCC[C@H]3[C@H]1Cc1ccccc1,1.2% (inactive)
3,COc1nccnc1NS(=O)(=O)c1ccc(NC(=O)c2ccc(C(C)(C)C)cc2)cc1,13.2% (inactive)
4,Cc1ccc(C(=O)N2CCC(CCNS(=O)(=O)c3ccc(C(C)C)cc3)CC2)cc1,53.6% (active)
5,O=C(Nc1ccc(N2CCN(C(=O)C3CCCC3)CC2)nc1)c1ccc(F)cc1F,1.5% (inactive)
6,CC1=C(C(=O)Nc2ccc(Cl)cc2)C(c2ccc(Cl)cc2Cl)n2ncnc2N1 (centres undefined),59% (active)
7,CC(=O)Nc1nonc1N1C(=N)S/C(=C\c2ccc(-c3cccc(F)c3)o2)C1=O,57% (active)
8,CCOc1cc(/C=C2\C(=O)NN(c3cccc(Cl)c3)C2=O)ccc1O,8% (inactive)
9,CCc1ccc(/C=C2\C(=O)Nc3ccc(F)cc32)cc1,66% (active)
10,CCOc1ccc(NC(=O)C2CCC(N3C(=O)c4ccccc4C3=O)CC2)cc1 (centres undefined),2.4% (inactive)
11,Nc1nc(SCC(=O)N2CCCCC2)nc2sc3c(c12)CCCC3,35% (inactive)
12,Cc1cccc(OCC(O)CNC2CCCC2)c1 (centres undefined),-1.4% (inactive)
13,O=C(Nc1nc2ccccc2s1)c1ccc2c(c1)OCO2,17.1% (inactive)
14,COc1cccc(CC(=O)N2CCCC2c2cc(C)on2)c1 (centres undefined),-5.74% (inactive)
15,COc1ccc(C(=O)N2CCCCC2CCN2CCCC2)cn1 (centres undefined),6.78% (inactive)
16,COc1cccc(/C=C2\SC(=N)N(c3ccc(F)cc3)C2=O)c1,3% (inactive)
17,O=C(Cc1ccccc1)Nc1ccc(C(=O)Nc2ccc(Cl)cc2Cl)cc1,-3.3% (inactive)
18,COc1cc(OC)c2c(c1)OC(=O)CC2c1cc(OC)c(OC)c(OC)c1 (centres undefined),3.2% (inactive)
19,N=C1S/C(=C\c2cccs2)C(=O)N1c1ccc2c(c1)OCO2,2% (inactive)
20,O=C(Nc1cccc(Cl)c1)Nc1c2c(nn1-c1ccccc1)CSC2,15.8% (inactive)
21,CCOc1ccc(NC(=O)N2CC(C)Oc3ccc(C)cc32)cc1 (centres undefined),1.01% (inactive)
22,Cc1ccc(-c2ccc(CN3C(C(C)C)C(=O)N(Cc4cn(CCC5OCCO5)nn4)CCS3(=O)=O)cc2)cc1 (centres undefined),14.9% (inactive)
23,Cc1cccc(C(=O)N2CCN(c3nc4ccccc4n(CC(C)C)c3=O)CC2)c1,-13.3% (inactive)
24,COc1ccc(NS(=O)(=O)c2ccc(N3C(=O)CCC3=O)cc2)c(OC)c1,-10.9% (inactive)

row,SMILES,inhibition
1,COC(=O)c1ccc(CN2CCCC2c2cc(C)on2)cc1 (centres undefined),1.57% (inactive)
2,COc1ccccc1Nc1cc(C)nc2ccc(Cl)cc12,0% (inactive)
3,COc1ccc(NCc2ccc(OC)c(C)c2)cc1,52% (active)
4,CCOC(=O)N1CCC2(CC1)N=C(c1ccccc1O)CC(c1ccc(F)c(Cl)c1)N2 (centres undefined),51.8% (active)
5,Cc1nc(-c2ccccc2)oc1CC(=O)NCCN1CCCCCC1,100% (active)
6,COc1ccc(NC(=O)C2CC(=O)N(c3ccc4oc(C)nc4c3)C2)cc1 (centres undefined),2.03% (inactive)
7,CC(C)Nc1nc(-c2ccccc2O)nc2ccccc12,-13.2% (inactive)
8,COc1ccc(C2C(=C(O)c3ccc(C)cc3)C(=O)C(=O)N2c2ccccn2)cc1 (centres undefined),2.6% (inactive)
9,c1ccc2[nH]c(-c3nc4ccccc4[nH]3)nc2c1,7.27% (inactive)
10,COc1ccc(C(=O)NCCc2nc3ccccc3n2Cc2ccccc2C)cc1OC,77% (active)
11,COc1cc(Nc2ncc3c(n2)CCN(Cc2cc(OC)ccc2OC)C3)cc(OC)c1,76.3% (active)
12,O=C(O)c1ccc(Nc2nc(-c3cccs3)cs2)cc1,46.2% (inactive)
13,Cc1ccc(C(=O)N2CCN(c3ccccc3)CC2)cc1,0.5% (inactive)
14,O=C(NCCC1CCN(C(=O)c2ccc(F)cc2)CC1)c1ccc(F)cc1,-1.87% (inactive)
15,COc1ccccc1/C=C/CN1CCN(C)CC1,-4.8% (inactive)
16,Cc1ccc(S(=O)(=O)N2CCCC(C)(C(=O)NCc3ccccc3C)C2)cc1 (centres undefined),13% (inactive)
17,CC1CCCN(c2ccc(-c3noc(CN(C)C4CCCCC4)n3)cn2)C1 (centres undefined),10% (inactive)
18,CCNC(=O)N(C)CC(=O)N1N=C(c2ccc(C)c(C)c2)CC1c1ccc(C)cc1 (centres undefined),73.4% (active)
19,COc1ccccc1NC(=O)C(CCS(C)(=O)=O)NC(C)=O (centres undefined),0% (inactive)
20,CC(C)(C)NC(NC(=O)c1ccc(Br)cc1)C(Cl)(Cl)Cl (centres undefined),-11% (inactive)
21,CN(C(=O)c1ccccn1)C1(C(=O)NC2CCCC2)CCCCC1,-4% (inactive)
22,CCOC(=O)C1CCCN(C(=O)c2nn(-c3ccc(F)cc3)c(=O)cc2OC)C1 (centres undefined),-5.9% (inactive)
23,COc1ccc(N2C(=O)CC(Nc3ccc(OC(F)(F)F)cc3)C2=O)cc1 (centres undefined),-4% (inactive)
24,Cc1cc(C2CCCN2C(=O)c2ccn(C)n2)no1 (centres undefined),-4.24% (inactive)

row,SMILES,inhibition
1,CN(C)C(CNC(=O)Nc1ccc(Cl)cc1)c1ccco1 (centres undefined),-16% (inactive)
2,COc1ccc(C(=O)C=Cc2ccc(C)cc2)c(OC(=O)c2ccco2)c1,17% (inactive)
3,Cc1ccc(N2CCN(C3CCCCCC3)CC2)cc1,7.2% (inactive)
4,CCn1cnnc1C1CCCCN1C(=O)c1cnccn1 (centres undefined),0.74% (inactive)
5,Cc1ccc(NC(=O)NCCC2CCN(S(=O)(=O)c3ccc(F)cc3)CC2)c(C)c1,42.8% (inactive)
6,O=C(NCCN1CCOCC1)Nc1cccc(Cl)c1,-4% (inactive)
7,CCOC(=O)N1CCCN(C(=O)OCC)CC1,-5.6% (inactive)
8,CN(C)C(=O)CSc1nnc(N)s1,-4.07% (inactive)
9,CCS(=O)(=O)NCc1nnnn1-c1ccc(F)c(F)c1,-8.6% (inactive)
10,COc1ccccc1N1CCN(C(=O)C(c2ccccc2)c2ccccc2)CC1,38.2% (inactive)
11,COCCNC(=O)Nc1nc(-c2ccccn2)cs1,95.6% (active)
12,O=C(Nc1nc(-c2ccc([N+](=O)[O-])cc2)cs1)c1ccc(Cl)cc1,0.3% (inactive)
13,CCC(CC)C(=O)Nc1ccc(Br)cc1F,-9.3% (inactive)
14,C=CCn1c(-c2ccc(Cl)cc2)csc1=Nc1c(C)n(C)n(-c2ccccc2)c1=O,66% (active)
15,Cc1cc(C(=O)Nc2ccccc2)nc2ccnn12,-10.8% (inactive)
16,CCOc1ccc(-c2nnc(Nc3ccc(C(N)=O)cc3)c3ccccc23)cc1,6% (inactive)
17,Cc1c(Cl)cccc1NC(=O)c1ccc(F)c(S(=O)(=O)N2CCCC2)c1,3% (inactive)
18,CCOc1cccc2c1OC1(CCCCC1)N1N=C(c3cccnc3)CC21 (centres undefined),27% (inactive)
19,O=C(Cc1ccc(Cl)cc1)N1CCN(c2ccc(Cl)cc2[N+](=O)[O-])CC1,58.1% (active) and 44% (inactive)
20,CC(=O)N(C)CC(=O)N1N=C(c2ccccc2Cl)CC1c1ccccc1Cl (centres undefined),56.2% (active)
21,COc1ccc(C2NC(c3ccc(OC)c(OC)c3)C(C)C(=O)C2C)cc1OC (centres undefined),10% (inactive)
22,COc1ccc(-c2c(C(F)(F)F)oc3cc(O)ccc3c2=O)cc1,10% (inactive) and -0.6% (inactive)
